PubChem BioAssay AID1159580 (chemical genetic matrix, 2015)
In all, about 5,500 compounds went through this assay and about 2,000 (36%) were called active. About 18% were inconclusive and are not listed. Rule as the data show it: active = normalized growth mostly below about 0.91 (no sharp cut-off); inconclusive = no clear call, values can overlap the other calls; inactive = mostly above about 0.92. Some of the results follow.

Experiment: chemical genetic growth profiling, strain panel (AID 1159580);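 also: tested at 20 µM; growth read once vehicle control cultures reached saturation at 30 °C; 1 = growth at the plate median or of vehicle wells; lower values mean less growth of the strain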
Details: S. cerevisiae deletion strains, growth OD
[1] = locus YHR030C, strain SLT2, stronger effect = lower value
[2] = locus YHR079C, strain IRE1, stronger effect = lower value
[3] = locus YJL095W, strain BCK1, stronger effect = lower value
[4] = locus YJR066W, strain TOR1, stronger effect = lower value
[5] = locus YLR113W, strain HOG1, stronger effect = lower value
[6] = locus YNL183C, strain NPR1, stronger effect = lower value
[7] = locus YOR231W, strain MKK1, stronger effect = lower value
[8] = locus YPL256C, strain CLN2, stronger effect = lower value

Measured: normalized growth

NC(COCc1ccccc1)C(=O)O (stereo unspecified)
inactive: [1] 1.01 | [2] 1 | [3] 0.995 | [4] 0.891 | [5] 1.01 | [6] 0.904 | [7] 1.01 | [8] 0.999

O=C(CC(=O)c1ccccc1)c1ccccc1
active: locus YAL021C, strain ccr4, stronger effect = lower value 0.0705 | locus YAL026C, strain drs2, stronger effect = lower value 0.175 | locus YAL030W, strain snc1, stronger effect = lower value 0.318 | locus YBL061C, strain skt5, stronger effect = lower value 0.12 | locus YBR009C, strain hhf1, stronger effect = lower value 0.194 | locus YBR023C, strain chs3, stronger effect = lower value 0.211 | locus YBR171W, strain sec66, stronger effect = lower value 0.735 | locus YBR231C, strain swc5, stronger effect = lower value 0.177 | locus YBR279W, strain paf1, stronger effect = lower value 0.453 | locus YCL011C, strain gbp2, stronger effect = lower value 0.3 | locus YCL016C, strain dcc1, stronger effect = lower value 0.43 | locus YCL069W, strain vba3, stronger effect = lower value 0.362 | locus YCR088W, strain abp1, stronger effect = lower value 0.462 | locus YDL005C, strain med2, stronger effect = lower value 0.596 | locus YDL040C, strain nat1, stronger effect = lower value 0.698 | locus YDR001C, strain nth1, stronger effect = lower value 0.639 | locus YDR069C, strain doa4, stronger effect = lower value 0.0695 | locus YDR137W, strain rgp1, stronger effect = lower value 0.135 | locus YDR159W, strain sac3, stronger effect = lower value 0.541 | locus YDR195W, strain ref2 0.516 | locus YDR297W, strain sur2, stronger effect = lower value 0.192 | locus YDR334W, strain swr1, stronger effect = lower value 0.152 | locus YDR335W, strain msn5, stronger effect = lower value 0.227 | locus YDR392W, strain spt3, stronger effect = lower value 0.396 | locus YEL003W, strain gim4, stronger effect = lower value 0.379 | locus YEL037C, strain rad23, stronger effect = lower value 0.342 | locus YEL061C, strain CIN8 (second series), stronger effect = lower value 0.437 | locus YER015W, strain faa2, stronger effect = lower value 0.122 | locus YER016W, strain bim1, stronger effect = lower value 0.544 | locus YER111C, strain swi4, stronger effect = lower value 0.204 | locus YER155C, strain BEM2 (second series), stronger effect = lower value 0.381 | locus YFR010W, strain ubp6, stronger effect = lower value 0.171 | locus YGL167C, strain pmr1, stronger effect = lower value 0.166 | locus YGL173C, strain kem1, stronger effect = lower value 0.119 | locus YGL227W, strain vid30, stronger effect = lower value 0.725 | locus YGL240W, strain doc1, stronger effect = lower value 0.457 | locus YGL253W, strain hxk2, stronger effect = lower value 0.147 | locus YHR013C, strain ard1, stronger effect = lower value 0.14 | locus YHR027C, strain rpn1, stronger effect = lower value 0.0797 | [1] 0.515 | [2] 0.468 | locus YHR142W, strain chs7, stronger effect = lower value 0.171 | locus YJL092W, strain hpr5, stronger effect = lower value 0.432 | locus YJL095W, strain BCK1 (second series), stronger effect = lower value 0.108 | [3] 0.524 | locus YJL115W, strain asf1, stronger effect = lower value 0.546 | locus YJL129C, strain trk1, stronger effect = lower value 0.596 | locus YJL154C, strain vps35, stronger effect = lower value 0.237 | locus YJL164C, strain tpk1, stronger effect = lower value 0.154 | locus YJL166W, strain qcr8, stronger effect = lower value 0.16 | [4] 0.565 | locus YKL160W, strain elf1, stronger effect = lower value 0.578 | locus YKR026C, strain gcn3, stronger effect = lower value 0.685 | locus YKR091W, strain srl3, stronger effect = lower value 0.527 | locus YLL001W, strain dnm1, stronger effect = lower value 0.363 | locus YLL026W, stronger effect = lower value 0.373 | locus YLL041C, strain sdh2, stronger effect = lower value 0.328 | locus YLR027C, strain aat2, stronger effect = lower value 0.261 | [5] 0.348 | locus YLR221C, strain rsa3, stronger effect = lower value 0.284 | locus YLR258W, strain gsy2, stronger effect = lower value 0.234 | locus YLR262C, strain YPT6 (second series), stronger effect = lower value 0.101 | locus YLR320W, strain mms22, stronger effect = lower value 0.207 | locus YLR342W, strain FKS1, stronger effect = lower value 0.344 | locus YLR357W, strain rsc2, stronger effect = lower value 0.471 | locus YLR370C, strain arc18, stronger effect = lower value 0.147 | locus YLR384C, strain iki3, stronger effect = lower value 0.437 | locus YML120C, strain ndi1, stronger effect = lower value 0.498 | locus YMR058W, strain fet3, stronger effect = lower value 0.0728 | locus YMR125W, strain sto1, stronger effect = lower value 0.82 | locus YMR129W, stronger effect = lower value 0.393 | locus YMR205C, strain PFK2, stronger effect = lower value 0.242 | locus YMR231W, strain pep5, stronger effect = lower value 0.0832 | locus YNL071W, strain lat1, stronger effect = lower value 0.351 | [6] 0.517 | locus YNL209W, strain ssb2, stronger effect = lower value 0.0845 | locus YNL248C, strain rpa49, stronger effect = lower value 0.552 | locus YNL322C, strain KRE1 (second series), stronger effect = lower value 0.619 | locus YNR049C, strain mso1, stronger effect = lower value 0.434 | locus YOR001W, strain rrp6, stronger effect = lower value 0.45 | locus YOR070C, strain gyp1, stronger effect = lower value 0.575 | locus YOR080W, strain dia2, stronger effect = lower value 0.127 | locus YOR083W, strain WHI5, stronger effect = lower value 0.186 | locus YOR106W, strain vam3, stronger effect = lower value 0.0633 | [7] 0.497 | locus YOR265W, strain rbl2, stronger effect = lower value 0.179 | locus YOR270C, strain vph1, stronger effect = lower value 0.105 | locus YOR290C, strain snf2, stronger effect = lower value 0.391 | locus YPL051W, strain arl3, stronger effect = lower value 0.102 | locus YPL078C, strain atp4, stronger effect = lower value 0.414 | locus YPL106C, strain sse1, stronger effect = lower value 0.416 | locus YPL240C, strain hsp82, stronger effect = lower value 0.4 | [8] 0.57
